Test results taken from PubChem BioAssay.
For some assays here: Results with a measured potency or affinity are listed apart. The source made the active and inactive calls. Unless noted, how the calls were made is not given here.

How the values were obtained:
[1] = antimalarial activity against Dd2 strain (AID 2302;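 active means growth inhibition above 50% at the single 2 µM test dose, taken to imply half-maximal potency below 2 µM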;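 further: 0% = DMSO untreated growth and 100% = chloroquine plus artemisinin killed control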); conditions: P. falciparum Dd2 in RBCs, LDH growth readout, 72 h; at 2 µM; stronger effect = higher value
[2] = HepG2 cytotoxicity, primary screen, cytotoxicity control for P. falciparum antimalarial project, cell-based, ATP luminescence (AID 2303;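 active means inhibition above 50%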;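 further: 0% = DMSO wells and 100% = digitonin-killed cells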); conditions: HepG2 viability, 24-48 h, at 10 µM, stronger effect = higher value
[3] = target: L-lactate dehydrogenase (Plasmodium falciparum (isolate CDC / Honduras)) (UniProt Q27743); experiment: PfLDH activity inhibition – cell lysate, 3D7 strain, counter-screen for P. falciparum growth inhibition project (AID 2304);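 further: 0% = vehicle and 100% = reference inhibitor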; conditions: P. falciparum 3D7 crude extract, LDH APAD/NBT absorbance; at 2 µM; stronger effect = higher value
[4] = inhibition of 3D7 malaria parasite growth – strain 3D7 (AID 2306);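 further: 0% = DMSO wells and 100% = chloroquine plus artemisinin control wells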; conditions: P. falciparum 3D7 erythrocytic growth, LDH absorbance, 72 h; at 2 µM; stronger effect = higher value
[5] = target: Calcium-dependent protein kinase 1 (Plasmodium falciparum (isolate 3D7)) (UniProt P62344); experiment: PfCDPK1 kinase inhibitors, biochemical, TCAMS library (AID 1159585; cut-off not given, nearly all actives have IC50 up to about 0.98 µM;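 further: inhibitors leave more ATP so luminescence rises with inhibition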); conditions: recombinant PfCDPK1, Kinase-Glo ATP depletion luminescence
[6] = target: Plasmodium falciparum protein kinase 6 (PK6, PF3D7_1337100) (UniProt Q8IDW1); experiment: PfPK6 kinase inhibitors, biochemical, TCAMS library (AID 1159586); conditions: recombinant PfPK6, Kinase-Glo ATP depletion luminescence
[7] = target: Protein kinase 7 (PK7), Plasmodium falciparum 3D7 (PF3D7_0213400) (UniProt Q7YTF7); experiment: inhibition of Plasmodium PK7 catalytic activity – biochemical, TCAMS antimalarial set, Kinase-Glo luminescence (AID 1159587); conditions: recombinant PfPK7, Kinase-Glo ATP depletion luminescence
[8] = target: Calcium-dependent protein kinase 4 (Plasmodium falciparum (isolate 3D7)) (UniProt Q8IBS5); experiment: PfCDPK4 kinase inhibitors, biochemical, TCAMS library (AID 1159588; cut-off not given, nearly all actives have IC50 up to about 0.91 µM); conditions: recombinant PfCDPK4, Kinase-Glo ATP depletion luminescence
Calcium-dependent protein kinase 4 (Plasmodium falciparum (isolate 3D7)), sequence (Q8IBS5 whole entry, looked up): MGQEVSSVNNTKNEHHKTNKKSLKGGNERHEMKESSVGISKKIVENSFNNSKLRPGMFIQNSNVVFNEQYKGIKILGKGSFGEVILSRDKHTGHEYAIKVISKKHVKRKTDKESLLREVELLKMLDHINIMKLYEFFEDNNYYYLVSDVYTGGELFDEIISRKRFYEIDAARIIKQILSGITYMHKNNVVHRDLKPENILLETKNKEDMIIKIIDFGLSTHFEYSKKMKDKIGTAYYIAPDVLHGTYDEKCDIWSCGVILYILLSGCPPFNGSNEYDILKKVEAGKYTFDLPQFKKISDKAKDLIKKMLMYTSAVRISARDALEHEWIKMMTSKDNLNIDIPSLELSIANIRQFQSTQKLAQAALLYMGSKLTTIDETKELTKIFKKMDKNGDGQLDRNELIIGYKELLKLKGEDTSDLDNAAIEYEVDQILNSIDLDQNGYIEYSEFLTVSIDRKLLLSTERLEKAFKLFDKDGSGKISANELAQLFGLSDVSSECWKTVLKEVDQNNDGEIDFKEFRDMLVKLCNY

Protein kinase 7 (PK7), Plasmodium falciparum 3D7 (PF3D7_0213400), sequence (Q7YTF7 1-343): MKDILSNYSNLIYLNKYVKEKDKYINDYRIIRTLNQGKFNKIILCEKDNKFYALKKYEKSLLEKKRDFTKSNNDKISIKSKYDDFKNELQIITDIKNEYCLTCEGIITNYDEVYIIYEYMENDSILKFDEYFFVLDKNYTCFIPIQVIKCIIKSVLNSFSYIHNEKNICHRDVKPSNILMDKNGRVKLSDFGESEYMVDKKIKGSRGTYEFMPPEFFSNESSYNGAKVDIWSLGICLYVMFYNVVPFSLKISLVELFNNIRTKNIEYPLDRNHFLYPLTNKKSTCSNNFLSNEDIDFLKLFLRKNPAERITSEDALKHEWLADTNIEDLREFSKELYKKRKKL
Plasmodium falciparum protein kinase 6 (PK6, PF3D7_1337100), sequence (Q8IDW1 1-305): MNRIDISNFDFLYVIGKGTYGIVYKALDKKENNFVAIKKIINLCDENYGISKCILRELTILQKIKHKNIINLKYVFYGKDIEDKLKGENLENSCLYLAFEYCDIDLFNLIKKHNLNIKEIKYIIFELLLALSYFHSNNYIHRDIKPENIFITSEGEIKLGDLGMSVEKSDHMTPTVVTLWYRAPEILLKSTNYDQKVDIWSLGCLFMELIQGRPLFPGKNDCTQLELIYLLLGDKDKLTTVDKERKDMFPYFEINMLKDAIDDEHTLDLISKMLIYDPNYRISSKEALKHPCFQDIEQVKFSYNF
L-lactate dehydrogenase (Plasmodium falciparum (isolate CDC / Honduras)), sequence (Q27743 whole entry, looked up): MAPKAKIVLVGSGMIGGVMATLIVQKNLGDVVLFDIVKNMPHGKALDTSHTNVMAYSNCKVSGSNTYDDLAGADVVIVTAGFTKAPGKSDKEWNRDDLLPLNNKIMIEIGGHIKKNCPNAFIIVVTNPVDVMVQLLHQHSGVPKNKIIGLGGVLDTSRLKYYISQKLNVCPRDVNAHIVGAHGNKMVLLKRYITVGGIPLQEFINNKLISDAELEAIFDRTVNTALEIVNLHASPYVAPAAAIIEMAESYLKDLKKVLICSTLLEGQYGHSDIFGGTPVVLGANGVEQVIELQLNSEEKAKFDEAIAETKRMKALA
Calcium-dependent protein kinase 1 (Plasmodium falciparum (isolate 3D7)), sequence (P62344 whole entry, looked up): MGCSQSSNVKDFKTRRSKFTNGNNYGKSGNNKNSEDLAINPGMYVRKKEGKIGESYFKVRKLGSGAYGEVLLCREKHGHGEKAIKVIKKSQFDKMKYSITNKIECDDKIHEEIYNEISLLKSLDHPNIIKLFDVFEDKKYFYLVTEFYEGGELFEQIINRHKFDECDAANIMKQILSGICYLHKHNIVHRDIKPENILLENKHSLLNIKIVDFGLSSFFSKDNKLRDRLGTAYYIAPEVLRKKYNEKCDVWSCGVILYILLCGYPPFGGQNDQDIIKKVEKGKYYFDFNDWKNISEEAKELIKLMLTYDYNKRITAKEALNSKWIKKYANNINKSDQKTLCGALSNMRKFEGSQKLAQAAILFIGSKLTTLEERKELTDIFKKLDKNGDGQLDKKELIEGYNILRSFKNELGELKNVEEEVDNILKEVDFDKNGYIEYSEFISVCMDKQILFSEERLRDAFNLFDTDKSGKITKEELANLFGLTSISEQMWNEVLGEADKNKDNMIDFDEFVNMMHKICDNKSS

N=c1c2c(n(Cc3ccccc3)c3c1CCC3)CCCC2
inactive: growth inhibition [1] 39% | inhibition [2] 4% | inhibition [3] -4% | outcome [5] | outcome [6] | outcome [7] | outcome [8]
active: growth inhibition [4] 86%

FC(F)(F)c1ccc2nc(-c3ccc(-c4cccc(CNCCN5CCNCC5)c4)cc3)[nH]c2c1
active: growth inhibition [4] 92%
inactive: growth inhibition [1] 2% | inhibition [2] 13% | inhibition [3] -1% | outcome [5] | outcome [6] | outcome [7] | outcome [8]

COc1ccc(CCNCCCCCCNCCc2ccc(Cl)c(Cl)c2)cc1OC
inactive: growth inhibition [1] 10% | inhibition [3] -1% | outcome [5] | outcome [6] | outcome [7] | outcome [8]
active: inhibition [2] 59% | growth inhibition [4] 101%

CCc1cc2c(Sc3nnc(N)s3)ncnc2s1
inactive: inhibition [2] -20% | inhibition [3] -4% | outcome [5] | outcome [6] | outcome [7] | outcome [8]
active: growth inhibition [1] 65% | growth inhibition [4] 99%

Cc1cc(N(C)C)nc(Nc2ccc(NS(=O)(=O)c3ccccc3)cc2)n1
active: growth inhibition [4] 92%
inactive: growth inhibition [1] 11% | inhibition [2] -3% | inhibition [3] -1% | outcome [5] | outcome [6] | outcome [7] | outcome [8]

CCCc1cc(Cc2cnc(N)nc2N)cc2c1OC(C)C2C (stereo not given)
active: growth inhibition [4] 98%
inactive: growth inhibition [1] 0% | inhibition [2] 32% | inhibition [3] -3% | outcome [5] | outcome [6] | outcome [7] | outcome [8]

N[C@@H](COc1cccc2c(-c3ccncc3)c(-c3cccc(NC(=O)Nc4ccccc4)c3)nn12)c1ccccc1
inactive: inhibition [2] 9% | inhibition [3] 2% | outcome [5] | outcome [6] | outcome [7] | outcome [8]
active: growth inhibition [1] 71% | growth inhibition [4] 101%

CCCCCn1c(Sc2ccc(C#N)c([N+](=O)[O-])c2)nnc1-c1ccc(Cl)cc1
inactive: growth inhibition [1] 29% | inhibition [2] 18% | inhibition [3] 3% | outcome [5] | outcome [6] | outcome [7] | outcome [8]
active: growth inhibition [4] 88%

COCCCNC(=O)c1ccc(O)c(-c2cc(Cl)cc(Cl)c2)c1
active: growth inhibition [4] 94%
inactive: growth inhibition [1] 34% | inhibition [2] 22% | inhibition [3] -7% | outcome [5] | outcome [6] | outcome [7] | outcome [8]

Fc1ccc(CNc2nc(-c3ccc(F)c(C(F)(F)F)c3)n(-c3cccc(C(F)(F)F)c3)n2)cc1
active: growth inhibition [1] 80% | growth inhibition [4] 95%
inactive: inhibition [2] 0% | inhibition [3] -1% | outcome [5] | outcome [6] | outcome [7] | outcome [8]

CC(C)(CNC(=O)C1CCN(CC2CCCCC2)CC1)c1nc(-c2ccc(Cl)c(O)c2)c(-c2ccncc2)[nH]1
active: growth inhibition [4] 98%
inactive: growth inhibition [1] 31% | inhibition [2] -6% | inhibition [3] -3% | outcome [5] | outcome [6] | outcome [7] | outcome [8]

Cc1ccc(CNC(=O)[C@H](CC(C)C)Nc2cc(C)nc(Nc3ccccc3)n2)cc1
active: growth inhibition [4] 97%
inactive: growth inhibition [1] 19% | inhibition [2] 12% | inhibition [3] -1% | outcome [5] | outcome [6] | outcome [7] | outcome [8]

CCCNC(=O)C1Cc2c([nH]c3ccc(Br)cc23)C2(CCN(CCc3ccccc3)CC2)N1 (stereo not given)
active: growth inhibition [4] 99%
inactive: growth inhibition [1] 49% | inhibition [2] 16% | inhibition [3] -8% | outcome [5] | outcome [6] | outcome [7] | outcome [8]

CCc1cn(CCS(C)(=O)=O)c2ccc(C(=O)N[C@@H](Cc3ccccc3)[C@H](O)CNC(C)(C)CCCC(C)C)cc12
active: growth inhibition [1] 96% | growth inhibition [4] 87%
inactive: inhibition [2] 16% | inhibition [3] -7% | outcome [5] | outcome [6] | outcome [7] | outcome [8]

COc1ccc(NC(=O)Nc2ccc(C)c(-c3ccc(C(=O)Nc4ccncc4)cc3)c2)cc1
inactive: inhibition [2] 39% | inhibition [3] 4% | outcome [5] | outcome [6] | outcome [7] | outcome [8]
active: growth inhibition [1] 50% | growth inhibition [4] 99%

Cc1cc(N2CCOCC2)nc(Nc2ccc(NC(=O)c3cccc4ccccc34)cc2)n1
active: growth inhibition [4] 95%
inactive: growth inhibition [1] 11% | inhibition [2] 44% | inhibition [3] -1% | outcome [5] | outcome [6] | outcome [7] | outcome [8]

COc1cc2nc(N3CCC(CNC(=O)c4ccc(-c5ccc(C#N)cc5)cc4)CC3)nc(N)c2cc1OC
inactive: inhibition [2] 21% | inhibition [3] -4% | outcome [5] | outcome [6] | outcome [7] | outcome [8]
active: growth inhibition [1] 99% | growth inhibition [4] 100%

Fc1ccc(Nc2ccnc3cc(-c4cccc(CN5CCCCC5)c4)ccc23)c(Cl)c1
inactive: inhibition [2] 3% | inhibition [3] -1% | outcome [5] | outcome [6] | outcome [7] | outcome [8]
active: growth inhibition [1] 58% | growth inhibition [4] 91%

O=C(NCc1ccc(F)cc1)Nc1cccc(-c2ccc(-c3nc4ccccc4[nH]3)cc2)c1
active: growth inhibition [4] 101%
inactive: growth inhibition [1] 49% | inhibition [2] 45% | inhibition [3] 2% | outcome [5] | outcome [6] | outcome [7] | outcome [8]

O=C(Nc1ccnc(-c2cccnc2)n1)c1cc(C(F)(F)F)cc(C(F)(F)F)c1
active: growth inhibition [4] 95%
inactive: growth inhibition [1] 12% | inhibition [2] 22% | inhibition [3] -4% | outcome [5] | outcome [6] | outcome [7] | outcome [8]

Oc1ccc2ccccc2c1CNC1CCCCCC1
active: growth inhibition [4] 83%
inactive: growth inhibition [1] 33% | inhibition [2] 9% | inhibition [3] 5% | outcome [5] | outcome [6] | outcome [7] | outcome [8]

Cc1cc(Nc2ccc3ccccc3c2)n2ncnc2n1
active: growth inhibition [1] 95% | growth inhibition [4] 96%
inactive: inhibition [2] 11% | inhibition [3] -2% | outcome [5] | outcome [6] | outcome [7] | outcome [8]

O=C(Nc1cccnc1)c1cc(-c2cc(Cl)ccc2O)n[nH]1
active: growth inhibition [1] 85% | growth inhibition [4] 98%
inactive: inhibition [2] 7% | inhibition [3] 6% | outcome [5] | outcome [6] | outcome [7] | outcome [8]

NC(=NCc1ccccc1)Nc1nc(-c2ccc(OCCCn3ccnc3)cc2)cs1
active: growth inhibition [1] 55% | growth inhibition [4] 100%
inactive: inhibition [2] 10% | inhibition [3] 2% | outcome [5] | outcome [6] | outcome [7] | outcome [8]

Cc1ccc2c(NN=Cc3ccc(Cl)cc3)cc(C)nc2c1
inactive: growth inhibition [1] 34% | inhibition [2] -1% | inhibition [3] -2% | outcome [5] | outcome [6] | outcome [7] | outcome [8]
active: growth inhibition [4] 100%

CCCCNc1cc(NCCCC)c2c(n1)[nH]c1ccccc12
active: growth inhibition [1] 94% | growth inhibition [4] 100%
inactive: inhibition [2] 13% | inhibition [3] -1% | outcome [5] | outcome [6] | outcome [7] | outcome [8]

O=S(=O)(c1ccccc1)C1CC1
active: growth inhibition [1] 65% | growth inhibition [4] 89%
inactive: inhibition [2] -3% | inhibition [3] 7% | outcome [5] | outcome [6] | outcome [7] | outcome [8]

COc1ccc2cc(-c3nc(-c4c(Cl)cccc4Cl)[nH]c3-c3ccnc(NCCC4CCCN4C)c3)ccc2c1 (stereo not given)
inactive: inhibition [2] 11% | inhibition [3] 2% | outcome [5] | outcome [6] | outcome [7] | outcome [8]
active: growth inhibition [1] 82% | growth inhibition [4] 100%

c1ccc(CN2CCC(Nc3ccc(-c4cn[nH]c4-c4ccccn4)nc3)CC2)cc1
inactive: growth inhibition [1] 23% | inhibition [2] 1% | inhibition [3] -5% | outcome [5] | outcome [6] | outcome [7] | outcome [8]
active: growth inhibition [4] 97%

COc1cccc(C2=CC(C)(C)Oc3cc(OCCN(C)C)ccc32)c1
inactive: inhibition [3] -4% | outcome [5] | outcome [6] | outcome [7] | outcome [8]
active: growth inhibition [1] 96% | inhibition [2] 57% | growth inhibition [4] 97%

Cc1cccc2[nH]c(-c3ccc(-c4cccc(CN5CCN(CCO)CC5)c4)cc3)nc12
inactive: inhibition [2] 20% | inhibition [3] -3% | outcome [5] | outcome [6] | outcome [7] | outcome [8]
active: growth inhibition [1] 55% | growth inhibition [4] 100%

O=C(Nc1ccc(OC2CCN(Cc3ccc(F)cc3)C2)c(Cl)c1)c1cccs1 (stereo not given)
active: growth inhibition [1] 97% | growth inhibition [4] 98%
inactive: inhibition [2] 21% | inhibition [3] 2% | outcome [5] | outcome [6] | outcome [7] | outcome [8]

CCc1ccc(OCCCON2C(N)=NC(N)=NC2(C)C)cc1
active: growth inhibition [1] 95% | inhibition [2] 64% | growth inhibition [4] 95%
inactive: inhibition [3] -8% | outcome [5] | outcome [6] | outcome [7] | outcome [8]

Clc1ccc(Sc2cncnc2N2CCOCC2)cc1
active: inhibition [2] 66% | growth inhibition [4] 95%
inactive: growth inhibition [1] -6% | inhibition [3] -2% | outcome [5] | outcome [6] | outcome [7] | outcome [8]

CCC1(CC)N=C(N)N=C(N)C1c1ccc(Cl)c(Cl)c1 (stereo not given)
inactive: growth inhibition [1] 20% | inhibition [2] -16% | inhibition [3] 7% | outcome [5] | outcome [6] | outcome [7] | outcome [8]
active: growth inhibition [4] 98%

Cc1c2c(nn1-c1ccccc1)C(c1ccccc1)N(c1ccccc1)C2=O (stereo not given)
inactive: inhibition [2] 42% | inhibition [3] 1% | outcome [5] | outcome [6] | outcome [7] | outcome [8]
active: growth inhibition [1] 96% | growth inhibition [4] 92%

N=c1n(Cc2ccc(Cl)cc2)c2ccccc2n1CC(O)c1ccc(Cl)c(Cl)c1 (stereo not given)
active: growth inhibition [1] 99% | inhibition [2] 58% | growth inhibition [4] 98%
inactive: inhibition [3] 4% | outcome [5] | outcome [6] | outcome [7] | outcome [8]

CN(Cc1cccc(O)c1)C1CCN(c2cc(NC(=O)c3ccc(F)cc3)ccn2)CC1
active: growth inhibition [4] 94%
inactive: growth inhibition [1] 9% | inhibition [2] 24% | inhibition [3] -2% | outcome [5] | outcome [6] | outcome [7] | outcome [8]

O=C(Nc1ccc(Cl)cc1)Nc1ccc2c(c1)N1CCN=C1S2
inactive: inhibition [2] 15% | inhibition [3] -1% | outcome [5] | outcome [6] | outcome [7] | outcome [8]
active: growth inhibition [1] 100% | growth inhibition [4] 99%

CCOC(=O)C1=C(C)N=c2sc(=Cc3ccccc3O)c(=O)n2C1c1ccc(OC)c2ccccc12 (stereo not given)
active: growth inhibition [4] 97%
inactive: growth inhibition [1] 38% | inhibition [2] -6% | inhibition [3] 1% | outcome [5] | outcome [6] | outcome [7] | outcome [8]
